Measured values from PubChem BioAssay (Tox21).
Records with an inconclusive call do not appear. Some compounds were tested as several samples or in several runs, with calls that do not always agree. The source made the active and inactive calls. The call rests on the fitted dose curve; in most records, active means well fitted activation curve with a large enough effect in the repeat runs; inconclusive means weak or mixed curves, or effect the other way; inactive means no such curve, though single readings can be large or run the other way.

Assay: qHTS assay to identify small molecule agonists of the estrogen related receptor signaling pathway with the pleiotropic PPARgamma coactivator (PGC) from Tox21 10K library (AID 1224842); further: nearly all actives have a fitted effect of over 15% in size
Conditions: PGC/ERR reporter cell line, luciferase ONE-Glo, 18 h; series mostly up to 92.4 µM; activation: at the top concentration
From the text: National Center for Advancing Translational Sciences [NCATS] NIH Chemical Genomics Center [NCGC] U.S. Environmental Protection Agency [EPA] National Institutes of Environmental Health Sciences [NIEHS] National Toxicology Program [NTP] Assay overview: Estrogen related receptors (ERRs), the first orphan nuclear receptors discovered, play an important role in the control of cellular energy metabolism. ERRs are required for high-energy production in response to the environmental challenges. The pleiotropic PPARgamma coactivator (PGC) is a major partner of ERR and a key regulator in energy homeostasis. Together they have been implicated in the etiology of metabolic disorders such as Type 2 diabetes and metabolic syndrome. ERR-alpha was also identified as an adverse marker for breast cancer progression; ERR-alpha-positive tumors have a poor prognosis. To screen and to identify environmental compounds that perturb the PGC/ERR signaling pathways could provide valuable information for potential therapeutic or preventive measures in the treatment of metabolic disease. For identifying PGC/ERR agonists, PGC/ERR cell line (provided by NTP) has been used to screen Tox21 10K library.
Assay Protocol Summary: The PGC/ERR cells were dispensed at 2,000 cells/5 ul/well in 1536-well white plates using a Multidrop dispenser. After the assay plates were incubated at a 37 C/5% CO2 incubator for 6 hours, 23 nL of compounds dissolved in DMSO, positive and negative controls or DMSO only was transferred to the assay plate by a pin tool. The plates were incubated at 37 C for 18 hours. 4 ul/well of One-Glo reagent was added into the assay plates using a Flying Reagent Dispenser. After 30-minute incubation at room temperature, the luminescence intensity in the plates was measured using a ViewLux plate reader.
On the % scale 0 is the no-effect control and ±100 the full control effect; potency means the concentration at half of the fitted maximal effect.

Row | SMILES | activation | Potency
1 | CCC1COC(Cn2cncn2)(c2ccc(Cl)cc2Cl)O1 (stereo not given) | -23.4% (inactive) | –
2 | Oc1cc(Cl)cc(Cl)c1 | -15.8% (inactive) | –
3 | C=CC(=O)[O][Sn]([CH2]CCC)([CH2]CCC)[CH2]CCC | -35.4% (inactive) | –
4 | COP(=S)(OC)Oc1nc(Cl)c(Cl)cc1Cl | -3.66% (inactive) | –
5 | Oc1cc(Cl)c(Cl)c(Cl)c1Cl | -24.1% (inactive) | –
6 | COP(=O)(OC)Oc1ccc([N+](=O)[O-])cc1 | -20.9% (inactive) | –
7 | Oc1cccc(Cl)c1Cl | -15.6% (inactive) | –
8 | CCOP(=S)(OCC)Oc1cc(C)nc(N(CC)CC)n1 | -8.97% (inactive) | –
9 | COc1cnc(OC)n2nc(NS(=O)(=O)c3c(OCC(F)F)cccc3C(F)(F)F)nc12 | -0.0183% (inactive) | –
10 | CCOP(=S)(OCC)SC(CCl)N1C(=O)c2ccccc2C1=O (stereo not given) | -0.302% (inactive) | –
11 | CN1CCc2cc3c(cc2C1O)OCO3 (stereo not given) | -0.573% (inactive) | –
12 | CC(C)NCC(O)c1ccccc1Cl (stereo not given) | -0.961% [at 42.5 µM] (inactive) | –
13 | CNC(=O)Oc1cc(C)cc(C(C)C)c1 | -0.851% (inactive) | –
14 | COP(=S)(OC)Oc1ccc([N+](=O)[O-])c(C)c1 | -18.1% (inactive) | –
15 | CSSC | -1.86% (inactive) | –
16 | Cc1nn(-c2cc(NS(C)(=O)=O)c(Cl)cc2Cl)c(=O)n1C(F)F | -4.93% (inactive) | –
17 | O=C1C2(Cl)C3(Cl)C4(Cl)C(Cl)(Cl)C5(Cl)C3(Cl)C1(Cl)C5(Cl)C24Cl (stereo not given) | – | inactive
18 | O=[N+]([O-])c1ccc(Cl)c(Cl)c1Cl | -4.87% (inactive) | –
19 | CC(Cc1ccc2c(c1)OCO2)NO (stereo not given) | -0.0813% (inactive) | –
20 | CC(C)N(C(=O)CCl)c1ccccc1 | – | inactive

Row | SMILES | activation | Potency
21 | O=c1[nH]c2cc(Cl)ccc2n1C1CCNCC1 | -0.468% [at 42.5 µM] (inactive) | –
22 | O=C1C(Cl)=C(Cl)C(=O)C(Cl)=C1Cl | – | inactive
23 | CC(=O)[O][Pb]([c]1ccccc1)([c]1ccccc1)[c]1ccccc1 | -38.7% (inactive) | –
24 | CC(=O)[O][Sn]([c]1ccccc1)([c]1ccccc1)[c]1ccccc1 | -37.6% (inactive) | –
25 | O=C1C[C@@H]2OCC=C3CN4CC[C@]56c7ccccc7N1[C@H]5[C@H]2[C@H]3C[C@H]46 | -4.74% [at 42.5 µM] (inactive) | –
26 | Cc1c([N+](=O)[O-])c(C)c([N+](=O)[O-])c(C(C)(C)C)c1[N+](=O)[O-] | -2.96% (inactive) | –
27 | O=Cc1ccccc1 | -0.852% (inactive) | –
28 | CCCCN(CCCC)C(=S)[S-].CCCCN(CCCC)C(=S)[S-].[Ni+2] | 2.43% [at 42.5 µM] (inactive) | –
29 | CC(O)C(=O)[O][Hg][c]1ccccc1 (stereo not given) | -39% (inactive) | –
30 | Cc1ccccc1OP(=O)(Oc1ccccc1C)Oc1ccccc1C | 2.37% (inactive) | –
31 | CN=C=O | 4.16% (inactive) | –
32 | COc1nc(C)nc(NC(=O)NS(=O)(=O)c2ccccc2Cl)n1 | -0.36% (inactive) | –
33 | ClSC(Cl)(Cl)Cl | 3.05% (inactive) | –
34 | Fc1ccc(C(OCCN2CCN(CCCc3ccccc3)CC2)c2ccc(F)cc2)cc1 | -30.2% [at 42.5 µM] (inactive) | –
35 | Oc1ccc2[nH]cc(CCCCN3CC=C(c4ccccc4)CC3)c2c1 | -18.3% [at 42.5 µM] (inactive) | –
36 | CNC(=O)/C=C(\C)OP(=O)(OC)OC | 1.71% (inactive) | –
37 | c1ccc(N=NNc2ccccc2)cc1 | – | 25.2 µM (active) and inactive
38 | Cc1c([N+](=O)[O-])cc2c(c1[N+](=O)[O-])C(C)(C)CC2(C)C | -20.1% (inactive) | –
39 | CCC[CH2][Sn]([CH2]CCC)([O]C(C)=O)[O]C(C)=O | -38.7% (inactive) | –
40 | CC(Cc1ccc(OCC(=O)O)cc1)NCC(O)c1csc(C(F)(F)F)n1 (stereo not given) | 1.19% (inactive) | –
